Consider 14 compounds from PubChem BioAssay (NCI).

About 83,000 compounds went through this panel and 20% of them were active in at least one assay; those are over-represented in the sample as a whole.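 For each line, cells grew in 96-well plates with the test compound present at a single concentration for 48 hours.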 Values without a mark were called inactive. Active and inactive are the calls of the source. The calls were made as follows: active = growth percent below 10; inactive = the rest.

The subject of the assay is MDA-MB-468 breast. The experiment in a line: NCI-60 one-dose screen, 48 h (100 = growth as untreated, 0 = no growth, -100 = all killed). To be noted: 10 µM unless noted.
For the compound `O=C1/C(=C/C(Cl)=C/c2ccccc2)SC(=S)N1CCc1ccc(O)cc1`, the growth is -36.2% (active).
Then `CN1CCN(C(=O)c2ccc(NC(=O)Nc3ccc(-c4nc(N5CCOCC5)c5cccn5n4)cc3)cc2)CC1`, with -60.7% (active); and `O=C1/C(=C\c2ccc(F)cc2)CN(C(=O)c2ccc([N+](=O)[O-])cc2)C/C1=C\c1ccc(F)cc1`, with 0.822% (active); and `Cc1cc(-c2nnc(/C=C/c3ccc4c(c3)OCO4)o2)n[nH]1`, with 54%.
With `COc1cc(N=Nc2ccc(N)cc2)c(OC)cc1N=Nc1ccccc1.[Cl][Zn][Cl]` the figure was 118%; with `C=C(C)[C@@H]1CC[C@]2(CN)CC[C@]3(C)[C@H](CC[C@@H]4[C@@]5(C)CCC(N)[C@@](C)(CO)[C@@H]5CC[C@]43C)[C@@H]12` (some centres undefined), -86.6% (active); with `C/C=C/CSC(C)(C)C(=O)NC`, 96.4%.
As to `CCCOC(=O)Nc1nc2ccc(SCC(C)C)cc2s1`, the growth is -9.94% (active).
Take `COc1ccc(-c2cc(-c3ccccc3)nc(N3CCN(CCNc4ccnc5cc(Cl)ccc45)CC3)n2)cc1`: the growth is -54.7% (active).
With `CCOC(=O)c1nc2c3ccccc3ccn2c1C(=O)OCC` the figure was 109%; with `NS(=O)(=O)c1ccc(CCn2c(SCC(=O)N/N=C/c3cc4ccccc4[nH]3)nc3ccccc3c2=O)cc1`, 60.2%; with `CCCCCCCCN(CCCCCCCC)C(=O)CCl`, 79.9%.
As to `COc1ccc(-c2cc(-c3cn(-c4cccc(Cl)c4)nc3-c3ccc(OC)cc3)[nH]c(=S)n2)cc1`, the growth is 39%.
Then `C#Cc1ccc(NC(=O)Cc2ccc(/C=C/C(=O)c3nccn3C)cc2)cc1`, with 33.8%.
